# CaV13 ICDI inh: Primary screen for inhibitors of IQ motif and Ca2+-dependent inactivation inhibitor domain binding in CACNA1D, Förster resonance energy transfer in living cells, …. HEK cells, CFP/YFP FRET ICDI-IQ, plate reader, 10 min; percent FRET-ratio fall versus neutral wells. inhibition, % at 12.3 µM. 0.098% of 340,000 active;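 active = mean replicate inhibition of at least 30% and at least 1% of replicates passing that level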;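 also: 0% = median of the neutral control wells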
# PDI turbidity: inhibitors of human protein disulfide isomerase. inhibition, % at 10 µM. 0.052% of 350,000 active. PDI insulin aggregation turbidity, A650, 90 min. P07237. AID 588391;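 active = mean inhibition across replicates of 30% or more, whatever share of single replicates reach that level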
# Target sequence (P07237 whole entry, looked up): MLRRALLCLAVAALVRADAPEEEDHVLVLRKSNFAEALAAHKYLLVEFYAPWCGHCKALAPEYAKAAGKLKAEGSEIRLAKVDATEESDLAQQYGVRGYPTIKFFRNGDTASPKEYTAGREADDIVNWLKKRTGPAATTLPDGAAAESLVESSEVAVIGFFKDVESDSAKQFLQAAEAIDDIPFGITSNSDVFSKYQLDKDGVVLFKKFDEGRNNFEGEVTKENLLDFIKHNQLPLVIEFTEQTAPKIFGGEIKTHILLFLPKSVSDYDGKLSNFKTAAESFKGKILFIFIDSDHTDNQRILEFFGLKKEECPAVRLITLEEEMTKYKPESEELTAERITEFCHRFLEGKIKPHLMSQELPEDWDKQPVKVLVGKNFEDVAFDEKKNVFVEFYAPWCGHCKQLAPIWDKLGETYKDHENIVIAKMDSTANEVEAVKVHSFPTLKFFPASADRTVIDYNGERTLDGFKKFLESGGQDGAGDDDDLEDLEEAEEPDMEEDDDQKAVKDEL
# ERp5 inh: blocks human ERp5 reductase activity on insulin; inhibition, % at 9.99 µM; ERp5 insulin aggregation, absorbance 650 nm, 90 min; 0.05% of 350,000 active; AID 651711; Q15084;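 active = mean replicate inhibition above about 25%, with every replicate also reaching it, limit read from the data, passing the limit was not always enough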
# PvdQ acylase: blocks Pseudomonas aeruginosa PvdQ acylase activity. AID 488965. inhibition, % at 10 µM. purified PvdQ acylase, fluorescence plate reader. 0.063% of 340,000 active; in the data active = inhibition above about 30%, passing the limit was not always enough;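 also: 0% = vehicle neutral wells and 100% = reference inhibitor wells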
# Active calls of the source: *; nt = not tested or not shown; + = active, no number. An excerpt weighted towards active compounds, which were near 0.2% of everything screened.
SMILES,CaV13 ICDI inh,PDI turbidity,ERp5 inh,PvdQ acylase
C[C@H]1CN([C@@H](C)CO)C(=O)Cc2cc(NC(=O)c3ccncc3)ccc2O[C@H]1CN(C)S(=O)(=O)c1cn(C)cn1,nt,nt,74*,nt
O=C(C[C@H]1C[C@H]2c3cc(NC(=O)CC4CC4)ccc3O[C@H]2[C@@H](CO)O1)NCc1ccc(-c2ccccc2)cc1,nt,nt,53*,nt
COc1ccc2c3c([nH]c2c1)[C@H](CO)N(C(=O)CN(C)C)CC31CCN(CC2CCCC2)CC1,nt,nt,74*,nt
O=C(C[C@H]1C[C@@H]2c3cc(NC(=O)C4CCC4)ccc3O[C@@H]2[C@H](CO)O1)NCC(F)(F)F,nt,nt,43*,nt
N#C[C@H]1[C@@H](c2ccccc2)[C@H](CO)N1S(=O)(=O)c1ccc(F)cc1,nt,nt,2,nt
CCC(=O)c1ccc(OC(=O)c2cccs2)cc1,-4,1,nt,41*
CCNC(=O)c1cc2c(=O)n3cccc(C)c3nc2n(Cc2ccc(C)cc2)c1=N,55*,5,nt,-9
O=C(NC(=S)Nc1cccc(NC(=O)c2ccccc2)c1)c1cccc([N+](=O)[O-])c1,-4,32*,nt,-2
CC(C)(C)OC(=O)N[C@@H](Cc1c[nH]c2ccccc12)c1nnc(SCC(N)=O)o1,-6,19,nt,-13
C[C@H]1CN([C@@H](C)CO)C(=O)c2cccc(NC(=O)c3cnccn3)c2O[C@H]1CN(C)Cc1ccc(Cl)c(Cl)c1,nt,nt,-2,nt
C[C@@H]1CN([C@H](C)CO)C(=O)c2cc(NC(=O)Nc3ccc(F)cc3)ccc2O[C@@H]1CN(C)Cc1ccc(-c2ccccc2)cc1,nt,nt,4,nt
CC(=O)Nc1cccc(-c2ccnc3c2CC(C(=O)NCc2cccc(Cl)c2)O3)c1 (centres undefined),45*,1,-2,nt
CCOC(=O)c1cc2c(=O)n3ccccc3nc2n(CCCOC)c1=NC(=O)c1ccncc1,153*,-3,3,-24
CCN1[C@@H]2c3cccc(=O)n3C[C@@H]2[C@@H](CO)[C@@H]1C(=O)NC1Cc2ccccc2C1,nt,nt,-2,nt
C[C@@H](NC(=O)C[C@@H]1C=C[C@@H](NC(=O)C2CC2)[C@H](CO)O1)c1ccccc1,nt,nt,7,nt
N#CCN(N=Nc1ccccc1)c1ccccc1,-4,-6,-1,75*
CC(C)NC(=O)N(C)C[C@@H]1Oc2ncc(-c3cc4ccccc4o3)cc2C(=O)N([C@H](C)CO)C[C@@H]1C,nt,nt,28*,nt
O=C1C=CC2(C=C1)O[C@H](Cc1ccccc1)[C@@H](Cc1ccccc1)O2,-7,44*,3,-12
COc1ccc2c3c([nH]c2c1)[C@@H](CO)N(C(=O)CN(C)C)CC31CCN(CC2CCCC2)CC1,nt,nt,1,nt
O=C1CCc2cc(S(=O)(=O)NCc3ccccc3Cl)cc3c2N1CC3,-6,6,29*,2
COc1ccc(NC(=O)C2CCCN(C(=O)NC3CCCCC3)C2)cc1OC (centres undefined),-4,1,nt,34*
CCNC(=O)CC1C(=O)N(C)C(=S)N1NC(=O)c1ccc(Cl)cc1 (centres undefined),-5,-34,nt,16
COc1ccc(NC(=O)Nc2ccc3c(c2)[C@H]2C[C@@H](CC(=O)NC4CCCC4)O[C@@H](CO)[C@H]2O3)cc1,nt,nt,-2,nt
COC(=O)c1ccc(OC(=O)c2cccs2)cc1,-4,-3,-4,55*
CN1C(=O)c2cc(NC(=O)c3ccccc3)ccc2OC[C@H]2O[C@@H](CC(=O)NC3CCCC3)CC[C@@H]21,nt,nt,1,nt
SMILES,CaV13 ICDI inh,PDI turbidity,ERp5 inh,PvdQ acylase
O=C(Nc1ccc2c(c1)OCO2)N[C@@H]1CC[C@H](CCNC(=O)C2CCCCC2)O[C@@H]1CO,nt,nt,-5,nt
Cc1ncc(CN2CCN(Cc3ccc(F)cc3)C(CCO)C2)s1 (centres undefined),-2,-1,1,39*
CCC1(CC)NC(=O)N(CC(=O)OC(C)C(=O)Nc2ccc(S(N)(=O)=O)cc2)C1=O (centres undefined),-1,-5,9,nt
COc1cc(C2C3=C(CC(C)(C)CC3=O)N(C)C3=C2C(=O)CC(C)(C)C3)ccc1O,5,12,0,3
O=C(NC1CCCCCCC1)c1cccc(Cl)c1,-4,3,2,74*
Cc1cccc(NC(=O)Nc2cc(C)on2)c1,-3,-7,nt,39*
O=S1(=O)CCOC[C@H](c2ccccc2)N1Cc1cccc(Cl)c1,-5,-2,-6,43*
Cc1cccn2c(=O)c3cc(C(=O)NCCN4CCOCC4)c(=N)n(CCN4CCOCC4)c3nc12,13,5,3,-2
COC(=O)C[C@H]1C[C@@H]2c3cc(NC(=O)Cc4ccncc4)ccc3O[C@@H]2[C@@H](CO)O1,nt,nt,60*,nt
COc1ccc(N2CCN(C(=O)c3ccc(Br)o3)CC2)cc1,-5,-10,-4,42*
CCC(=O)N1CC2(C1)[C@@H](c1ccccc1)[C@H](CO)N2CCC(F)(F)F,nt,nt,-2,nt
O=[N+]([O-])c1cccc(N=NN(CCO)c2cccc([N+](=O)[O-])c2)c1,nt,-6,nt,4

# Screening data (PubChem BioAssay)
